Calb FLC – affects C. albicans growth with fluconazole; C. albicans CaCi-2 (fluconazole-resistant clinical isolate) + fluconazole, Alamar Blue growth, 48 h; growth inhibition, % (concentration not given with the values); 300,000 tested, 0.57% active; AID 1979;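 active means growth inhibition above about 58% in most replicates, limit read from the data, passing the limit was not always enough; inconclusive means exactly half the replicates above a set limit; inactive means most replicates below a set limit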;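 further: all wells also contain fluconazole at 8 µg/ml as a sub-toxic cotreatment; 0% = median of DMSO wells and 100% = median of geldanamycin control wells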
CSC inhib – blocks cancer stem cells; AID 2717; inhibition, % at 7.5 µM; 300,000 tested, 1.1% active; cancer stem cell-like cells viability, luminescence; in the data active means inhibition above about 75%; inconclusive means no clear call, values can overlap the other calls; tested in HMLE shEcad cells
PP1 inh – PP1-alpha (human) inhibition in PP5 counter-screen. P62136. purified PP1alpha, OMFP fluorescence. inhibition, % at 6.7 µM. 320,000 tested, 0.9% active;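 active means inhibition above the mean inhibition of all tested compounds plus 3 SD, computed separately for each screening campaign, cut at about 15% in these data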
PP5 primary – inhibitors of human protein phosphatase 5 (PP5) | P53041 | purified PP5c, OMFP substrate fluorescence | inhibition, % at 6.7 µM | 320,000 tested, 0.18% active;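 active means inhibition above the campaign's mean inhibition across all tested compounds plus 3 SD, cut at about 9.5% in these data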;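 further: 0% = DMSO only and 100% = 100 µM cantharidin control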
Target sequence (P53041 whole entry, looked up): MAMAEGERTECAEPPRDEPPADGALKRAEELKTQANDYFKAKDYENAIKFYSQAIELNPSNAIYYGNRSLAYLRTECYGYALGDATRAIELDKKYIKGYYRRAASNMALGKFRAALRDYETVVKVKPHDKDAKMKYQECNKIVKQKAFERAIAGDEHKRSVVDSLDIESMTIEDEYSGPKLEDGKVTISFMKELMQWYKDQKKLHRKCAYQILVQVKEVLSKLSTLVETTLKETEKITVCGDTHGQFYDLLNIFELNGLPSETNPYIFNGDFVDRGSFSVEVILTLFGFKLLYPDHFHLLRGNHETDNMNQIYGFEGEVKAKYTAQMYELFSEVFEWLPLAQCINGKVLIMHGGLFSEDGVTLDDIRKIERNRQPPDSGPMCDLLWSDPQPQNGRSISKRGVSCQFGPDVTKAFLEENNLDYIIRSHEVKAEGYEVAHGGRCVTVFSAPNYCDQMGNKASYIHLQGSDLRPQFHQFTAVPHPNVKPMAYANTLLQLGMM
ALR inh – blocks human ALR sulfhydryl oxidase activity. P55789. purified ALR, DTT oxidation, H2O2 HRP-luminol luminescence. inhibition, % (concentration not given with the values). 290,000 tested, 3.8% active. AID 485317;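 active means mean replicate inhibition above about 79%, with every replicate also reaching it, limit read from the data; inconclusive means only one of the two criteria met; inactive means mean below limit and not every replicate reaching it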
Numbers without * were called inactive; u = inconclusive; x = not tested or not shown. This is a sample that favours compounds with a hit; in the whole collection about 5.4% have one here.

SMILES	Calb FLC	CSC inhib	PP1 inh	PP5 primary	ALR inh
COCCCn1c(SCCc2ccccc2)nc2cc(OC)c(OC)cc2c1=N	27	83*	4	3	2
O=C(Nc1ccnn1C1CCN(C2CCC2)CC1)c1cccc(F)c1	-3	-7	0	0	-3
NC(=O)CC(NC(=O)Cc1ccc(Br)cc1)c1ccc(NCc2cc(F)ccc2F)c([N+](=O)[O-])c1 (stereo not given)	-14	u	5	5	0
CCC(=O)N1c2ccccc2C(N(C(=O)CC)c2ccccc2)CC1C (stereo not given)	0	4	-8	2	x
COc1cccc(C2(O)CCN(CC(=O)NCC3CC3)CC2)c1	-16	-8	-1	0	-7
CCC(=O)Nc1nc(C)c(-c2csc(Nc3cccc(O)c3)n2)s1	-1	77*	-6	4	25
O=C(c1cccnc1)N1CCN(C/C=C/c2ccccc2)CC1	8	-13	13	0	0
O=C(CCSc1nnc(-c2ccco2)o1)N1CCOCC1	-5	-13	-2	1	x
COC(=O)C1=C(C)OC(N)=C(C#N)C1c1ccccc1F (stereo not given)	4	-1	-4	0	13
CCOC(=O)c1c(N)sc2c1CCC1C(=O)N(C3CCCCC3)C(=O)C21 (stereo not given)	-14	10	15*	3	7
Cc1ccc(Nc2c(-c3ccccc3O)nc3ncccn23)cc1	6	x	3	5	98*
CC(C)Nc1ccc(C(CC(N)=O)NC(=O)Cc2ccc(Br)cc2)cc1[N+](=O)[O-] (stereo not given)	-4	43	1	-5	-1
Cc1ccc(C2Cc3cc(O)c(O)cc3CN2)cc1 (stereo not given)	-20	28	1	4	99*
CCN(CC)CCNC(=O)CS(=O)Cc1nc(-c2ccc(C)cc2)oc1C (stereo not given)	-16	3	-7	3	99*
COc1ccc(C(C[N+](=O)[O-])C2(c3ccc(OC)c(OC)c3)C(=O)c3ccccc3C2=O)cc1 (stereo not given)	-6	89*	-4	3	62
COC(=O)c1sc2ccccc2c1NC(=O)c1ccc(S(=O)(=O)N2CCCC(C)C2)cc1 (stereo not given)	-8	29	-1	1	-2
COc1ccc(/C=N/OCC(=O)N2CC3(C)CC2CC(C)(C)C3)cc1 (stereo not given)	u	110*	-3	-2	0
CC(C)(C)OC(=O)NC(Cc1ccccc1)C(=O)N1CCC(C(=O)NCC(=O)Nc2ccc(F)cc2)CC1 (stereo not given)	-10	-19	-2	-2	3
Cc1ccccc1Oc1cc(-n2ncc(Cl)c(Cl)c2=O)ncn1	x	108*	13	0	97*
CCc1nc(NCc2ccco2)c2oc3ccccc3c2n1	10	13	2	2	88*
COc1cc(/C=N/NC(=O)c2ccc(CN(C)S(=O)(=O)c3ccc(C)cc3)cc2)ccc1O	0	78*	2	3	16
O=C(NC1CC(=O)N(c2ccc(F)cc2)C1)C(=O)c1c[nH]c2ccccc12 (stereo not given)	x	-6	-3	0	-2
CC1CCCC(NC(=O)c2cn(C)c3ccc(S(=O)(=O)N4CCCC4)cc3c2=O)C1C (stereo not given)	25	21	-2	3	-1
COC(=O)[C@H](Cc1ccccc1)NC(=O)N1CCN(c2ccccc2)CC1	17	-8	-5	-5	85*
CCCc1nnc(SCC(=O)Nc2ccc(OCC)cc2)n1N	-7	7	1	-2	98*
SMILES	Calb FLC	CSC inhib	PP1 inh	PP5 primary	ALR inh
COc1ccc(NC(=S)Nc2ccc(Oc3ccccc3)cc2)cc1	1	13	6	3	-2
CC(=O)c1c(C)[nH]c(C(=O)COC(=O)c2ccc3c(=O)n4c(nc3c2)CCC4)c1C	1	7	-4	2	-9
C1CCC(C(CC2CCCCN2)C2CCCCC2)CC1 (stereo not given)	x	99*	1	1	x
C=CCOC(=O)C1=C[C@H](C(C)(C)C)[C@@H](CCCO)[C@H](OCC)O1	-8	-7	0	1	-4
COc1cc(/C=N/N2CCOCC2)ccc1OCc1ccccc1	0	7	-2	1	-5
O=C(CSc1nc2ccccc2c(=O)[nH]1)Nc1ccc(N2CCOCC2)cc1	5	-21	-1	-3	-6
COC(=O)CSc1nc(N)c(C#N)c(-c2ccco2)c1C#N	8	11	4	2	x
C/C(=C\c1ccc(N)cc1)c1nc2ccccc2[nH]1	-15	2	-4	-3	99*
CC(=O)N1CCC(=NNc2nc3ccccc3s2)CC1	99*	-7	3	2	u
COCCn1c(SCC(=O)N2CCN(c3ccccc3)CC2)nc2c(c1=O)SC(C)C2 (stereo not given)	-2	3	1	-1	12
O=C(NCc1ccc(F)cc1)C(=O)Nc1nc(C23CC4CC(CC(C4)C2)C3)cs1	3	75*	-3	0	-2
CC(=O)COc1cccc2ccc(/C=C/c3ccc(Br)s3)nc12	11	40	-3	0	-8
COc1ccc(NC(=O)c2ccccc2C)cc1	-2	-15	-1	1	0
CC(NC(=O)C1CCCC1)c1ccc(Br)cc1 (stereo not given)	-3	-10	-2	3	x
CCCCN(C(=O)CCC(=O)O)C1CC(=O)N(c2ccc(OCCC)cc2)C1=O (stereo not given)	10	-10	-2	-1	-1
O=C(c1cccs1)N(c1ccc(Cl)cc1)C1C=CS(=O)(=O)C1 (stereo not given)	0	-7	-3	3	4
Cc1ccsc1/C=N/N=C/c1sccc1C	-4	15	-2	0	1
Oc1ccc(N=Cc2cc(Br)c(N3CCOCC3)o2)cc1	-1	x	2	2	86*
CC(C)(C)NC(=O)c1cccc(NC(=O)c2ccc3c(c2)C(=O)N(C(C)(C)C)C3=O)c1	28	2	1	5	-1
O=C(c1ccc(OCC2CCCO2)cc1)N1CCN(c2ccccc2)CC1 (stereo not given)	5	8	2	4	98*
COc1ccc(N2CCN(C(CNC(=O)C(=O)NCCc3c[nH]c4ccccc34)c3ccco3)CC2)cc1 (stereo not given)	8	26	-1	2	8
CSc1ccc(Cl)c(C(=O)N(C)CC(=O)Nc2ccc(N3CCOCC3)cc2)c1	0	0	-4	1	89*
O=C(NN1C(=O)C2C3C=CC(C4CC34)C2C1=O)c1cccc(Cl)c1 (stereo not given)	-14	-7	-3	1	26
CCOC(=O)Cc1c(C)nc2c(C#N)c[nH]n2c1=O	u	x	-3	0	x
COc1ccccc1C(=O)Nc1ccc(-c2nnn(CC(=O)NCc3ccco3)n2)cc1	4	-2	16*	-1	1
SMILES	Calb FLC	CSC inhib	PP1 inh	PP5 primary	ALR inh
Cc1cc(C)nc(NC(=O)/C=C/c2ccc3c(c2)OCO3)c1	0	85*	5	5	-1
CCOC(=O)c1ccc(NC(=O)c2ccccc2[N+](=O)[O-])cc1	-12	-3	-5	0	2
Cc1ccc(NCc2nc3ccccc3n2C)c(C)c1	-1	-5	-3	-2	98*
CC(=O)Nc1ccc(C)cc1	x	-13	-5	0	9
Cc1onc(-c2c(F)cccc2Cl)c1C(=O)NC1CC1	7	1	-5	3	-15
COc1cccc(C(=O)Nc2nc(-c3ccncc3)cs2)c1	-19	13	12	2	-6
CCN(CC)c1ccc(NC(=O)CC2Oc3ccccc3NC2=O)c(C)c1 (stereo not given)	3	-13	-3	4	98*
O=C(CCC(=O)c1cccs1)Nc1ccc(N2CCCCC2)cc1	-12	-3	11	0	90*
COc1ccc(NC(=O)c2cccs2)cn1	2	-1	-4	-1	1
Cc1ccc(NC(=O)C2CCCN(S(=O)(=O)c3cnc[nH]3)C2)cc1C (stereo not given)	-1	-9	-5	-1	98*
Cc1ccc(/C=C/C(=O)c2ccccc(=O)c2O)cc1C	99*	97*	14	1	96*
